aSyn 5UTR act – Activators via SNCA 5'UTR binding, MLPCN | alpha-synuclein 5'UTR reporter, activators screen | activity score, % (tested at 7.5 µM), hits read low | hit rate 7.1% among 300,000; in the data active = activity score below about -60%
Of the large screens only hits and unclear results are named; the others gave an inactive call. A selection follows.

Cc1ccc2c(c1)cc1c(=O)[nH]ncn12	aSyn 5UTR act -67.1
CCOc1ccccc1-c1nc(-c2ccc(C)nc2OC)no1	aSyn 5UTR act -207
Oc1ccccc1C1CC(c2cccs2)=NC(c2cccc(Br)c2)N1 (stereo not given)	aSyn 5UTR act -86.9
Cc1ccc(Nc2nc(-c3ccncc3)cs2)cc1	aSyn 5UTR act -331.1
Cc1ccc(/C=C/c2nnc(-c3ccccc3)o2)cc1	aSyn 5UTR act -108.8
O=C1OCCC1Sc1nnc(-c2ccc(Cl)cc2Cl)o1 (stereo not given)	none
Cc1ccc(-c2cn(-c3ccccc3)c(SCC(N)=O)n2)cc1C	aSyn 5UTR act -67.0
Cc1ccnc(NC(=O)CCC(=O)c2cccs2)c1	none
CCC1CCCCN1CCCNC(=O)Cn1c2ccccc2c2nc(=O)cc(C)n21 (stereo not given)	aSyn 5UTR act -139
O=C(N/N=C/C(Cl)=C/c1ccccc1)c1cnccn1	aSyn 5UTR act -102
CCOC(=O)C1CCN(C(=O)/C=C/c2cccs2)CC1	aSyn 5UTR act -70
Cc1ccc(Cc2nc(-c3ccccn3)no2)cc1	aSyn 5UTR act -94.6
[O-]/C(=C(\C(=S)Nc1ccc(SC(F)F)cc1)[n+]1ccccc1)c1ccc(Cl)cc1Cl	aSyn 5UTR act -72
Clc1cccc(OCc2nnc(-c3ccccc3Br)o2)c1	aSyn 5UTR act -68
CCN(CC)C(=S)SSC(=S)N(CC)CC	none
O=C(Nc1nnc(C2CCCCC2)s1)c1ccc(Br)s1	aSyn 5UTR act -219
O=C(Oc1ccc(Cl)cc1)N1CCCCC1	aSyn 5UTR act -110.4
Oc1ccc(N=Nc2ccc3c(c2)OCCO3)c2cccnc12	none
COC(=O)N/N=C\c1ccc(OC/C=C/c2ccccc2)cc1	aSyn 5UTR act -95
Cc1ccc(NC(=O)N2CCCCCC2)cc1C	aSyn 5UTR act -90
Cc1cc(/C=C2/C(=O)N(C)C(=S)N2C)c(C)n1C1CC1	aSyn 5UTR act -140
COc1ccccc1Nc1nc2c(s1)CCC2	aSyn 5UTR act -68
CCOC(=O)c1sc2nccc(N(C)C)c2c1N=CNOCc1ccccc1	aSyn 5UTR act -91.9
Brc1ccc(-c2nc(-c3ccncc3)no2)o1	aSyn 5UTR act -187.8
CCOc1ccc(N/C(C)=C/C(=O)c2ccc3c(c2)OCCO3)cc1	aSyn 5UTR act -204
C=C(C)CN(CC)C(=O)CCc1nnc(CCCc2ccccc2)o1	aSyn 5UTR act -150
Cc1ccc2[nH]c3c(NCc4ccccc4)ncnc3c2c1	aSyn 5UTR act -95
O=C(Nc1cc(Cl)cc(Cl)c1)c1cccc(OC(F)F)c1	aSyn 5UTR act -97.7
O=C(CC1COc2ccccc2O1)NC1CCCCC1 (stereo not given)	aSyn 5UTR act -67
Clc1ccc(N/N=C/c2ccncc2)cc1Cl	aSyn 5UTR act -221
CCOc1cc(C(C(=O)NCC2CCCO2)N(C(=O)Cn2nnc3ccccc32)c2ccc(C(C)=O)cc2)ccc1O (stereo not given)	aSyn 5UTR act -67
CCCOc1cccc(C(=O)Nc2ccc3c(c2)OCCO3)c1	aSyn 5UTR act -62
C/C(=N\NC(=O)C(C)Oc1ccc([N+](=O)[O-])cc1)c1ccccn1 (stereo not given)	none
CC(C)(C)Cc1nnc(NC(=O)CCc2ccccc2)s1	aSyn 5UTR act -124
COc1ccc(-c2cc(C(=O)Nc3ccc(C(N)=O)cc3)c3ccccc3n2)cc1	aSyn 5UTR act -119
CCOc1ccc(NC(=O)Nc2cccs2)cc1	aSyn 5UTR act -160.8
CC(/C=N/NC(=O)c1nnn(-c2nonc2N)c1C(C)C)=C\c1ccccc1	aSyn 5UTR act -81.4
CCOc1cc(CNc2ccc3c(c2)OCCO3)cc(Br)c1OCC	none
CC1=CC2=NC(=O)/C(=C\c3cccn3CCOc3ccc(C)c(C)c3)C(=N)N2O1	aSyn 5UTR act -95
Cn1cccc1C(=O)NNC(=O)COc1ccccc1F	aSyn 5UTR act -87.1
Cc1nn(C)c(Sc2ccccc2N)c1[N+](=O)[O-]	aSyn 5UTR act -69
CC(C)c1ccc(C(=O)NN2C(=O)C3CCCCC3C2=O)cc1 (stereo not given)	aSyn 5UTR act -85
COCCN1CN=C(Nc2nc3ccccc3o2)NC1	aSyn 5UTR act -83
Cc1ccc(N/C=C/C(=O)c2ccccc2)cc1Br	aSyn 5UTR act -83
CC(=O)Nc1ccc(Nc2nc(-c3sc(C)nc3C)cs2)cc1	aSyn 5UTR act -77
O=C(COc1ccc(F)cc1)c1ccc2c(c1)CCCC2	aSyn 5UTR act -133
OC1CCCN(CC(O)COc2ccc(-c3ccccc3)cc2)C1 (stereo not given)	aSyn 5UTR act -73.7
[O-]/C(=C(\C(=S)Nc1ccc(SC(F)F)cc1)[n+]1cccc(CO)c1)c1ccc(Cl)s1	aSyn 5UTR act -70.6
O=C(Cc1ccc(Br)cc1)Nc1ncc([N+](=O)[O-])s1	aSyn 5UTR act -104.6
CCCCN1CC(O)=C(c2nc3ccccc3[nH]2)C1=N	aSyn 5UTR act -106.8
CC1=C(C(=O)Nc2ccccn2)C(c2ccc(Cl)cc2)NC(=S)N1 (stereo not given)	aSyn 5UTR act -122
